# Reference: the supplement of paper PMC8728848
# Shown is part of a subset that was picked to be rich in the strongest signals.
# B1: rMpL (Macrolepiota procera) (protein)
# chain: MSTQVSSGRTYKITNVIAGTVIDLSGEDNKSIIGYPYHSGKNQQWTFNWTGKAWTLRSASSGSYLGIEGTPAGGTRLVAVNDPFEWHIWRDEANENAFRIFVPFTNYNLDLSGYGDTTPGTPVQLWWTWEGLHQTWTIDRP
# How the values were obtained:
# Assay in all cases: glycan array binding signal (z-score within array); higher = stronger binding
# Conditions in all cases: glycan notation: IUPAC condensed, linker removed
# [1] = biological target: Fuc(a1-2)Gal(b1-3)GalNAc(b1-3)Gal
# How it was run: (§1)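 From the Consortium for Functional Glycomics database, 3228 arrays were curated, keeping only those whose protein sequence was available. Binding is given as a within-array Z-score averaged across arrays sharing a protein sequence and across linkers. Negative Z-scores can be read as non-binding.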
# [2] = biological target: Fuc(a1-2)Gal(b1-3)GlcNAc(b1-3)[Fuc(a1-2)Gal(b1-3)GlcNAc(b1-6)]GalNAc
# How it was run: as §1
# [3] = biological target: Fuc(a1-2)Gal(b1-4)GlcNAc(b1-3)Gal(b1-4)GlcNAc(b1-3)Gal(b1-4)GlcNAc
# How it was run: as §1
# [4] = biological target: Fuc(a1-2)Gal(b1-4)GlcNAc(b1-3)GalNAc
# How it was run: as §1
# [5] = biological target: Fuc(a1-2)[Gal(a1-3)]Gal(b1-3)GlcNAc(b1-2)Man(a1-3)[Fuc(a1-2)[Gal(a1-3)]Gal(b1-3)GlcNAc(b1-2)Man(a1-6)]Man(b1-4)GlcNAc(b1-4)GlcNAc
# How it was run: as §1
# [6] = biological target: Fuc(a1-2)[Gal(a1-3)]Gal(b1-4)GlcNAc(b1-2)Man(a1-3)[Fuc(a1-2)[Gal(a1-3)]Gal(b1-4)GlcNAc(b1-2)Man(a1-6)]Man(b1-4)GlcNAc(b1-4)GlcNAc
# How it was run: as §1
# [7] = biological target: Fuc(a1-2)[Gal(a1-3)]Gal(b1-4)[Fuc(a1-3)]GlcNAc
# How it was run: as §1
# [8] = biological target: Fuc(a1-2)[GalNAc(a1-3)]Gal(b1-3)GlcNAc(b1-6)GalNAc
# How it was run: as §1
# [9] = biological target: Fuc(a1-3)[Gal(b1-4)]GlcNAc(b1-6)GalNAc
# How it was run: as §1
# [10] = biological target: Fuc(a1-3)[Gal3S(b1-4)]GlcNAc
# How it was run: as §1
# [11] = biological target: Fuc(a1-4)GlcNAc
# How it was run: as §1
# [12] = biological target: Gal(a1-3)Gal(b1-4)Glc
# How it was run: as §1
# [13] = biological target: Gal(a1-3)Gal(b1-4)GlcNAc(b1-6)GalNAc
# How it was run: as §1
# [14] = biological target: Gal(b1-3)Gal(b1-4)GlcNAc
# How it was run: as §1
# [15] = biological target: Gal(b1-3)GalNAc
# How it was run: as §1
# [16] = biological target: Gal(b1-3)GalNAc(b1-3)Gal
# How it was run: as §1
# [17] = biological target: Gal(b1-3)GlcNAc(b1-2)[Gal(b1-3)GlcNAc(b1-6)]Man(a1-6)[Gal(b1-3)GlcNAc(b1-2)Man(a1-3)]Man(b1-4)GlcNAc(b1-4)GlcNAc
# How it was run: as §1
# [18] = biological target: Gal(b1-3)GlcNAc(b1-3)Gal(b1-4)Glc
# How it was run: as §1
# [19] = biological target: Gal(b1-3)GlcNAc(b1-3)Gal(b1-4)GlcNAc(b1-2)[Gal(b1-3)GlcNAc(b1-3)Gal(b1-4)GlcNAc(b1-6)]Man(a1-6)[Gal(b1-3)GlcNAc(b1-3)Gal(b1-4)GlcNAc(b1-2)Man(a1-3)]Man(b1-4)GlcNAc(b1-4)[Fuc(a1-6)]GlcNAc
# How it was run: as §1
# [20] = biological target: Gal(b1-3)GlcNAc(b1-3)Gal(b1-4)GlcNAc(b1-3)Gal(b1-4)GlcNAc(b1-2)[Gal(b1-3)GlcNAc(b1-3)Gal(b1-4)GlcNAc(b1-3)Gal(b1-4)GlcNAc(b1-6)]Man(a1-6)[Gal(b1-3)GlcNAc(b1-3)Gal(b1-4)GlcNAc(b1-3)Gal(b1-4)GlcNAc(b1-2)Man(a1-3)]Man(b1-4)GlcNAc(b1-4)[Fuc(a1-6)]GlcNAc
# How it was run: as §1
# [21] = biological target: Gal(b1-3)GlcNAc(b1-3)Gal(b1-4)GlcNAc(b1-6)[Gal(b1-3)GlcNAc(b1-3)]Gal(b1-4)Glc
# How it was run: as §1
# [22] = biological target: Gal(b1-3)GlcNAc(b1-3)GalNAc
# How it was run: as §1
# [23] = biological target: Gal(b1-4)GlcNAc(a1-6)Gal(b1-4)GlcNAc
# How it was run: as §1
# [24] = biological target: Gal(b1-4)GlcNAc(b1-2)[Gal(b1-4)GlcNAc(b1-4)]Man(a1-3)[Gal(b1-4)GlcNAc(b1-2)[Gal(b1-4)GlcNAc(b1-6)]Man(a1-6)][GlcNAc(b1-4)]Man(b1-4)GlcNAc(b1-4)GlcNAc
# How it was run: as §1
# [25] = biological target: Gal(b1-4)GlcNAc(b1-2)[Gal(b1-4)GlcNAc(b1-4)]Man(a1-3)[GlcNAc(b1-4)][Gal(b1-4)GlcNAc(b1-2)Man(a1-6)]Man(b1-4)GlcNAc(b1-4)GlcNAc
# How it was run: as §1
# [26] = biological target: Gal(b1-4)GlcNAc(b1-3)Gal(b1-4)GlcNAc(b1-2)[Gal(b1-4)GlcNAc(b1-3)Gal(b1-4)GlcNAc(b1-6)]Man(a1-6)[Gal(b1-4)GlcNAc(b1-3)Gal(b1-4)GlcNAc(b1-2)Man(a1-3)]Man(b1-4)GlcNAc(b1-4)GlcNAc
# How it was run: as §1
# [27] = biological target: Gal(b1-4)GlcNAc(b1-3)Gal(b1-4)GlcNAc(b1-2)[Gal(b1-4)GlcNAc(b1-3)Gal(b1-4)GlcNAc(b1-6)]Man(a1-6)[Gal(b1-4)GlcNAc(b1-3)Gal(b1-4)GlcNAc(b1-2)Man(a1-3)]Man(b1-4)GlcNAc(b1-4)[Fuc(a1-6)]GlcNAc
# How it was run: as §1
# [28] = biological target: Gal(b1-4)GlcNAc(b1-3)Gal(b1-4)GlcNAc(b1-3)Gal(b1-4)GlcNAc(b1-2)[Gal(b1-4)GlcNAc(b1-3)Gal(b1-4)GlcNAc(b1-3)Gal(b1-4)GlcNAc(b1-6)]Man(a1-6)[Gal(b1-4)GlcNAc(b1-3)Gal(b1-4)GlcNAc(b1-3)Gal(b1-4)GlcNAc(b1-2)Man(a1-3)]Man(b1-4)GlcNAc(b1-4)[Fuc(a1-6)]GlcNAc
# How it was run: as §1
# [29] = biological target: Gal(b1-4)GlcNAc(b1-3)Gal(b1-4)GlcNAc(b1-3)Gal(b1-4)GlcNAc(b1-3)Gal(b1-4)GlcNAc(b1-2)Man(a1-3)[Gal(b1-4)GlcNAc(b1-3)Gal(b1-4)GlcNAc(b1-3)Gal(b1-4)GlcNAc(b1-3)Gal(b1-4)GlcNAc(b1-2)Man(a1-6)]Man(b1-4)GlcNAc(b1-4)GlcNAc
# How it was run: as §1
# [30] = biological target: Gal(b1-4)GlcNAc(b1-3)Gal(b1-4)GlcNAc(b1-3)Gal(b1-4)GlcNAc(b1-3)Gal(b1-4)GlcNAc(b1-2)Man(a1-3)[Gal(b1-4)GlcNAc(b1-3)Gal(b1-4)GlcNAc(b1-3)Gal(b1-4)GlcNAc(b1-3)Gal(b1-4)GlcNAc(b1-2)Man(a1-6)]Man(b1-4)GlcNAc(b1-4)[Fuc(a1-6)]GlcNAc
# How it was run: as §1
binder,measurement,setting,value
B1,glycan array binding signal (z-score),[1],-0.272
same,glycan array binding signal (z-score),[2],-0.078
same,glycan array binding signal (z-score),[3],-0.248
same,glycan array binding signal (z-score),[4],-0.301
same,glycan array binding signal (z-score),[5],-0.259
same,glycan array binding signal (z-score),[6],-0.257
same,glycan array binding signal (z-score),[7],-0.216
same,glycan array binding signal (z-score),[8],-0.353
same,glycan array binding signal (z-score),[9],-0.065
same,glycan array binding signal (z-score),[10],-0.253
same,glycan array binding signal (z-score),[11],-0.316
same,glycan array binding signal (z-score),[12],-0.194
same,glycan array binding signal (z-score),[13],-0.27
same,glycan array binding signal (z-score),[14],-0.257
same,glycan array binding signal (z-score),[15],-0.273
same,glycan array binding signal (z-score),[16],-0.243
same,glycan array binding signal (z-score),[17],3.42
same,glycan array binding signal (z-score),[18],0.808
same,glycan array binding signal (z-score),[19],2.4
same,glycan array binding signal (z-score),[20],3.58
same,glycan array binding signal (z-score),[21],4.17
same,glycan array binding signal (z-score),[22],0.153
same,glycan array binding signal (z-score),[23],9.59
same,glycan array binding signal (z-score),[24],4.13
same,glycan array binding signal (z-score),[25],1.46
same,glycan array binding signal (z-score),[26],1.23
same,glycan array binding signal (z-score),[27],3.75
same,glycan array binding signal (z-score),[28],4.71
same,glycan array binding signal (z-score),[29],3.24
same,glycan array binding signal (z-score),[30],3.33
